Here are results for 1 sequence from PMC7862700, “An all-to-all approach to the identification of sequence-specific readers for epigenetic DNA modifications on cytosine”.

Assay in all cases: DAPPL (digital affinity profiling via proximity ligation, sequencing); 10 mM Tris-HCl pH 7.5, 50 mM NaCl, 1 mM DTT, 4% glycerol, room temperature, 30 min; GST-TFs on glutathione beads, 16-mer random dsDNA library, 0.1% formaldehyde crosslink after washing; high values mean tight binding
The target of one experiment is T1, FEV (Homo sapiens, UniProt Q99581 1-238).
T1 sequence: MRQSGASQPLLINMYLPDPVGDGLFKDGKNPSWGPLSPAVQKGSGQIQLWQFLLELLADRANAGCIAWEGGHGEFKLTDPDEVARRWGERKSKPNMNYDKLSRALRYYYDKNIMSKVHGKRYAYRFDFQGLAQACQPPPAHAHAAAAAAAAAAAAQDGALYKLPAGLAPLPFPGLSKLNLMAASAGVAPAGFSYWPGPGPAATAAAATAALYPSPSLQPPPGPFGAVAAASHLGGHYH
Conditions: protein: recombinant; tags: N-terminal GST; dsDNA, one strand shown. A digest of the protocol:
(§1)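 Beads coated with glutathione captured GST-fused human transcription factors that had been expressed in yeast, and the factors were then given DNA barcodes and pooled with a tag-only sample. The pools were incubated with 200 nmole of a random double-stranded 16-mer DNA library in Tris/NaCl/DTT/glycerol buffer for 30 min at room temperature, washed, crosslinked with 0.1% formaldehyde and proximity-ligated with BsaI/T4 ligase at 37 °C for 1 h. PCR amplification and Illumina NextSeq500 sequencing came last. Binding signal is each hexamer's read frequency for a factor divided by its frequency for the tag-only sample.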

Another experiment deals with ETV5 (Homo sapiens, UniProt P41161 1-510). Conditions: protein: recombinant; tags: N-terminal GST; dsDNA, one strand shown. Put shortly:
as §1

Another experiment has as its target HSF1 (Homo sapiens, UniProt Q00613 1-529). The following applies: protein: recombinant; tags: N-terminal GST; chain copies: 3; dsDNA, one strand shown. A digest of the protocol:
as §1

Another experiment addresses T2, SPIC (Homo sapiens, UniProt Q8N5J4 1-248).
T2 sequence: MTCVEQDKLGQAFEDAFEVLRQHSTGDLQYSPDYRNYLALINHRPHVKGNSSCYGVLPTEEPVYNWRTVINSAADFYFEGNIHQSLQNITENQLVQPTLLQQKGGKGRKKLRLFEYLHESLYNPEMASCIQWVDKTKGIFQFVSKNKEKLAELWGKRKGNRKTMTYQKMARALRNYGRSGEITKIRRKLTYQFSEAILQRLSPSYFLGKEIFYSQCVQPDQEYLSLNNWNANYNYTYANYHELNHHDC
The following applies: protein: recombinant; tags: N-terminal GST; dsDNA, one strand shown. Put shortly:
as §1

Another experiment concerns the target ELF4 (Homo sapiens, UniProt Q99607 1-663). Conditions: protein: recombinant; tags: N-terminal GST; dsDNA, one strand shown. A digest of the protocol:
as §1

A further experiment deals with T3, ELK4 (Homo sapiens, UniProt P28324-2 1-405).
T3 sequence: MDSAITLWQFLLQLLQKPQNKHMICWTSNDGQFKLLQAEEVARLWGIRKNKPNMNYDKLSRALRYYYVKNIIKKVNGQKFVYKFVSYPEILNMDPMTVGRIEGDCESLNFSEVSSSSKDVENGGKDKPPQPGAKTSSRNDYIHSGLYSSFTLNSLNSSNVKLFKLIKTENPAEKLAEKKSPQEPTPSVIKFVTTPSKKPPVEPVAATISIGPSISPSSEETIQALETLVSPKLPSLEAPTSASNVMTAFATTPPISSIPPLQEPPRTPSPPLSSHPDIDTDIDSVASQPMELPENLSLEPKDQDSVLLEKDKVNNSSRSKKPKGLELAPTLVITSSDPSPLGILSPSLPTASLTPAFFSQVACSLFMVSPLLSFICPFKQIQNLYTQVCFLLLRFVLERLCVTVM
Conditions: protein: recombinant; tags: N-terminal GST; dsDNA, one strand shown. A digest of the protocol: as §1

The target of the next experiment is T4, ETV2 (Homo sapiens, UniProt O00321 1-342).
T4 sequence: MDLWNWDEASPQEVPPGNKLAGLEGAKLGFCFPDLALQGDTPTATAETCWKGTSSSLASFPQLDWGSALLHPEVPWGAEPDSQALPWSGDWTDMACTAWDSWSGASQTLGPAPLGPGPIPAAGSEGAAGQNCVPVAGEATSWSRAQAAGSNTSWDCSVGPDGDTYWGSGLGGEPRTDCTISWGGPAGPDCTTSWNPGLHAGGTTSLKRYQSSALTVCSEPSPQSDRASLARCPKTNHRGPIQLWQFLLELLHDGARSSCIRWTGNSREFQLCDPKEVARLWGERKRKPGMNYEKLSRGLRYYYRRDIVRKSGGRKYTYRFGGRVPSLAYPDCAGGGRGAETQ
The following applies: protein: recombinant; tags: N-terminal GST; dsDNA, one strand shown. A digest of the protocol: as §1

Another experiment has as its target T5, ELF3 (Homo sapiens, UniProt P78545 1-371).
T5 sequence: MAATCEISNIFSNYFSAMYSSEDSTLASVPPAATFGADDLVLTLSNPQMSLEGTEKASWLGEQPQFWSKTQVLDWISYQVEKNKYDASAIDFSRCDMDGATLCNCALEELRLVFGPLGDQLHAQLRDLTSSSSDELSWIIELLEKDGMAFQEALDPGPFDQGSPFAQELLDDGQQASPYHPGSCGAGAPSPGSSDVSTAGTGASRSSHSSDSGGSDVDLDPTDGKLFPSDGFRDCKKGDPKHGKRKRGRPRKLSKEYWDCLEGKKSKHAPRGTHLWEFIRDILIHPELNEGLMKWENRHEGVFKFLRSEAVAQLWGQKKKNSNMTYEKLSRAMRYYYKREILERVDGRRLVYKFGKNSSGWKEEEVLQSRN
Conditions: protein: recombinant; tags: N-terminal GST; dsDNA, one strand shown. A digest of the protocol: as §1

A further experiment has as its target CRX (Homo sapiens, UniProt O43186 1-299). Conditions: protein: recombinant; tags: N-terminal GST; dsDNA, one strand shown. A digest of the protocol:
as §1

The target in another experiment is ETV1 (Homo sapiens, UniProt P50549 1-477). Conditions: protein: recombinant; tags: N-terminal GST; dsDNA, one strand shown. Put shortly: as §1
Chain of ETV1 (P50549 whole entry): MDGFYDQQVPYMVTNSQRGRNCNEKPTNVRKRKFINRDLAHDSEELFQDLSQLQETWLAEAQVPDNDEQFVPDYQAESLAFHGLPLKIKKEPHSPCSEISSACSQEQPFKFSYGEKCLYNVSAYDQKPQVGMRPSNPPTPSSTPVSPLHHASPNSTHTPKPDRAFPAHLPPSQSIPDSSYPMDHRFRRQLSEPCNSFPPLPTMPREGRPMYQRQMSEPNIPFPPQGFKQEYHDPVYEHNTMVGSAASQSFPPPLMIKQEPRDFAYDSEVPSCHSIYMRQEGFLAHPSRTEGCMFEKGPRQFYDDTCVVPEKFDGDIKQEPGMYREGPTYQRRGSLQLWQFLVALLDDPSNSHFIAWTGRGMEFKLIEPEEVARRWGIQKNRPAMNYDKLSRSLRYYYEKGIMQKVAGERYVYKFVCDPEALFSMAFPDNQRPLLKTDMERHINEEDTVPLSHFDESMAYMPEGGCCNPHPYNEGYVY
A further experiment has as its target T6, ERF (Homo sapiens, UniProt P50548 1-548).
T6 sequence: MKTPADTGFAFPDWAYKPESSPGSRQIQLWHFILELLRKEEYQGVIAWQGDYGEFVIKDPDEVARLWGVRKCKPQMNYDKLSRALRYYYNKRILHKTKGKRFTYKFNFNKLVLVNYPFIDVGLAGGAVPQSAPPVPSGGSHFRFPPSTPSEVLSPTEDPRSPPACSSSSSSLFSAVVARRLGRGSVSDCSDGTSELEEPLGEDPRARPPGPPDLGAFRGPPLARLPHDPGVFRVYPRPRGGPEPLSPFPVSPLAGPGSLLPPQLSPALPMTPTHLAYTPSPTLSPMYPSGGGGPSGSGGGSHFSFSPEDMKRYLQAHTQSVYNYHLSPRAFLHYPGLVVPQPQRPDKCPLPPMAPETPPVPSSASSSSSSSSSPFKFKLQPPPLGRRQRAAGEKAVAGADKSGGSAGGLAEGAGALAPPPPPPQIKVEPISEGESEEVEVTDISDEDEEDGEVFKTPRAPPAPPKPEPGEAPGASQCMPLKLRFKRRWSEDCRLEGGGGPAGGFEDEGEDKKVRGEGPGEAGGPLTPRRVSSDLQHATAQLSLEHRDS
Conditions: protein: recombinant; tags: N-terminal GST; dsDNA, one strand shown. A digest of the protocol: as §1

The next experiment has as its target T7, ETV3L (Homo sapiens, UniProt Q6ZN32 1-361).
T7 sequence: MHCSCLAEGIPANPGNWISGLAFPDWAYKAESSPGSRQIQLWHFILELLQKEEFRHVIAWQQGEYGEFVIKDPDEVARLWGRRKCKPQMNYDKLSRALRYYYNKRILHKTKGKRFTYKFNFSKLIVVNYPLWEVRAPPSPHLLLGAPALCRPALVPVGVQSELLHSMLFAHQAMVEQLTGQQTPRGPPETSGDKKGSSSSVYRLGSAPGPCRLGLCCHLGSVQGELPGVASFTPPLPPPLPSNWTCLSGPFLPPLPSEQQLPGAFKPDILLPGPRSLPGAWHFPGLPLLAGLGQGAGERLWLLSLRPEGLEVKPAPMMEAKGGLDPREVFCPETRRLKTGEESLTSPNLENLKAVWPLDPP
Conditions: protein: recombinant; tags: N-terminal GST; dsDNA, one strand shown. Put shortly: as §1

The next experiment deals with T8, ETS2 (Homo sapiens, UniProt P15036 1-469).
T8 sequence: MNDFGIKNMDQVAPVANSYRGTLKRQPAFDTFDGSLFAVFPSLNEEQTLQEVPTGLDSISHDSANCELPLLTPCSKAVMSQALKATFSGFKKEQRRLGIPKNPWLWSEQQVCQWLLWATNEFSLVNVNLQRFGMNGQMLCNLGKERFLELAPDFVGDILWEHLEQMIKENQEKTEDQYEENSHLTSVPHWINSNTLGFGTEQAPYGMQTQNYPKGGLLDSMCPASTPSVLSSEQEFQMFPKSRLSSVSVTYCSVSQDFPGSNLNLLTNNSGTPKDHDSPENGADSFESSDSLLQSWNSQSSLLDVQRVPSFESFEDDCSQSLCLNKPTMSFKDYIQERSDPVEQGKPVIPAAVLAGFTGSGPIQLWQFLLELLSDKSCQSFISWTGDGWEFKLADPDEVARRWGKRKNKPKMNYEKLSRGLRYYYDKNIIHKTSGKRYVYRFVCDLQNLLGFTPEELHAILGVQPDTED
The following applies: protein: recombinant; tags: N-terminal GST; dsDNA, one strand shown. A digest of the protocol:
as §1

The next experiment concerns the target T9, SPDEF (Homo sapiens, UniProt O95238 1-335).
T9 sequence: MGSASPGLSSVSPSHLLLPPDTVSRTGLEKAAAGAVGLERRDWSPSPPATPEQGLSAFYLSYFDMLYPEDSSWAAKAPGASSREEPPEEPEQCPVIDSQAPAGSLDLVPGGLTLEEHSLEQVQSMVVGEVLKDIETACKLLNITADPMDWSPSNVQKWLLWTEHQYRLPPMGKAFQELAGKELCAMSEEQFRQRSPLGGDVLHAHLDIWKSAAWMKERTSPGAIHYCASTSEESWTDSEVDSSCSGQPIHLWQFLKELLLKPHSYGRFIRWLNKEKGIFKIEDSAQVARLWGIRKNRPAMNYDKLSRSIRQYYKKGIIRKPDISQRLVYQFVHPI
The following applies: protein: recombinant; tags: N-terminal GST; dsDNA, one strand shown. A digest of the protocol:
as §1

The target in the next experiment is T10, ETV7 (Homo sapiens, UniProt Q9Y603 1-341).
T10 sequence: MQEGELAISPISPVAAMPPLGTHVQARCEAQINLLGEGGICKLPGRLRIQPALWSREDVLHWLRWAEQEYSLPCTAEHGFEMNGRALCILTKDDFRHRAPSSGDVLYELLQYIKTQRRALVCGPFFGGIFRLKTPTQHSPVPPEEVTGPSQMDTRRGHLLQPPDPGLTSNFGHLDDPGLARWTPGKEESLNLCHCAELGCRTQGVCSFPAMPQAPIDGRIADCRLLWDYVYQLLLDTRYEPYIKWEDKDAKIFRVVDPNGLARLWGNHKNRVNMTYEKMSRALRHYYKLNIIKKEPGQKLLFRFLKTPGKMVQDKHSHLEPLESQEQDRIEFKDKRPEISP
Conditions: protein: recombinant; tags: N-terminal GST; dsDNA, one strand shown. A digest of the protocol:
as §1

The target of the next experiment is T11, ELF5 (Homo sapiens, UniProt Q9UKW6-2 1-255).
T11 sequence: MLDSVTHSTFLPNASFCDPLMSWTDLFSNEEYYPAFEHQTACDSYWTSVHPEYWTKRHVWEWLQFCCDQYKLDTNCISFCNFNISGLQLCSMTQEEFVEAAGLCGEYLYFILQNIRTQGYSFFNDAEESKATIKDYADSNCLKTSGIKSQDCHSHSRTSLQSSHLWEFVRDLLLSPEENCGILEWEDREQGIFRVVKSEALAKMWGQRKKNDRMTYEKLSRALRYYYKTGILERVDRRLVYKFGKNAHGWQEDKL
The following applies: protein: recombinant; tags: N-terminal GST; dsDNA, one strand shown. A digest of the protocol:
as §1

The next experiment concerns the target T12, ETV3 (Homo sapiens, UniProt P41162-2 1-143).
T12 sequence: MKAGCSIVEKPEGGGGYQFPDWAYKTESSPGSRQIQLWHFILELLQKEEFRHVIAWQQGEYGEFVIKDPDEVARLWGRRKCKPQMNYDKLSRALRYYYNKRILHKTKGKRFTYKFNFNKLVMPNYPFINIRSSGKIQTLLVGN
The following applies: protein: recombinant; tags: N-terminal GST; dsDNA, one strand shown. A digest of the protocol: as §1

Another experiment addresses ETV6 (Homo sapiens, UniProt P41212 1-452). The following applies: protein: recombinant; tags: N-terminal GST; dsDNA, one strand shown. A digest of the protocol:
as §1

Chain of HSF1 (Q00613 whole entry): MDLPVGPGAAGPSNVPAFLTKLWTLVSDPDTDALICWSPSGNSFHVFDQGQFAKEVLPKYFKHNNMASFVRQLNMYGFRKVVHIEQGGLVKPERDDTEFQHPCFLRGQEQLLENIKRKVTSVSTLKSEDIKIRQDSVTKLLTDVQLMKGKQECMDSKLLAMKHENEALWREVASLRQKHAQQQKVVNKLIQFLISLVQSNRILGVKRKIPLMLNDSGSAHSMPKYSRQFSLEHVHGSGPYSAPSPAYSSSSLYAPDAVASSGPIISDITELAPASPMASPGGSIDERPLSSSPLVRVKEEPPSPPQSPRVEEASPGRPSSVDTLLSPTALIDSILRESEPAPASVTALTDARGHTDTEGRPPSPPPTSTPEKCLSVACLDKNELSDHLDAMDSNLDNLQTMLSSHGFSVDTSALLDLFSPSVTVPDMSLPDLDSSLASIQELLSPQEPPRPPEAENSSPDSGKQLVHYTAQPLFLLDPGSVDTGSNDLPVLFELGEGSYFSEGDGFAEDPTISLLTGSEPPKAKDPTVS
Chain of ETV5 (P41161 whole entry): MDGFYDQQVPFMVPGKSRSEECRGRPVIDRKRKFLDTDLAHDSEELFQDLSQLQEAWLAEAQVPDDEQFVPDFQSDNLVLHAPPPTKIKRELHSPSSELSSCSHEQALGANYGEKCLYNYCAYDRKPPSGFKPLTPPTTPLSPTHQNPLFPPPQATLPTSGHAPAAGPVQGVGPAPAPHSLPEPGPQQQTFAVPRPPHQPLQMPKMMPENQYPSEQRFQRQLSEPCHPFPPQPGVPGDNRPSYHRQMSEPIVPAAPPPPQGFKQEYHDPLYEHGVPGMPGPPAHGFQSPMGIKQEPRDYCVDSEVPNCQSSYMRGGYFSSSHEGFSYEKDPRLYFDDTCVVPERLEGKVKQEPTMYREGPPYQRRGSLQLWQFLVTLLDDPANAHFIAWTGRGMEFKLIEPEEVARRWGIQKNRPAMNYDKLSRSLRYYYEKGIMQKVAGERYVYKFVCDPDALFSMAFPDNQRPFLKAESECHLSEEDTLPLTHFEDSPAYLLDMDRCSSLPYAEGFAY
Chain of ELF4 (Q99607 whole entry): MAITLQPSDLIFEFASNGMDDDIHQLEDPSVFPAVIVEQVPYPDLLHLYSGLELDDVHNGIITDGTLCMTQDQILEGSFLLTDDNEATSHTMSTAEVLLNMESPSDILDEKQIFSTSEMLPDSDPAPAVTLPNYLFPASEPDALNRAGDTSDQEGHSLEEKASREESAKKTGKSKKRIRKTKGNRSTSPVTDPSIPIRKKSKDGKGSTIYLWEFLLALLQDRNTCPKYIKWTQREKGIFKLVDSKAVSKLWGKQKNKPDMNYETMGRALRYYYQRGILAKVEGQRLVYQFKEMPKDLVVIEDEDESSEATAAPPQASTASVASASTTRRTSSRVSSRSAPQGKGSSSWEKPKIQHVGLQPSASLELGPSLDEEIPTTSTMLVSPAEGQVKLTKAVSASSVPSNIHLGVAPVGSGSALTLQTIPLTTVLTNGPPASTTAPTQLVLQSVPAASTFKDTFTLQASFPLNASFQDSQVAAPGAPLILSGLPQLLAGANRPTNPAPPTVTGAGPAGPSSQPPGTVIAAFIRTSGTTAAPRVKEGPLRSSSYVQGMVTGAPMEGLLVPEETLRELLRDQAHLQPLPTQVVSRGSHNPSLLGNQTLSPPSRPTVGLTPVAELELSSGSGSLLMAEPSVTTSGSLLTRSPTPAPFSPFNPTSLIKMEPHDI
Chain of CRX (O43186 whole entry): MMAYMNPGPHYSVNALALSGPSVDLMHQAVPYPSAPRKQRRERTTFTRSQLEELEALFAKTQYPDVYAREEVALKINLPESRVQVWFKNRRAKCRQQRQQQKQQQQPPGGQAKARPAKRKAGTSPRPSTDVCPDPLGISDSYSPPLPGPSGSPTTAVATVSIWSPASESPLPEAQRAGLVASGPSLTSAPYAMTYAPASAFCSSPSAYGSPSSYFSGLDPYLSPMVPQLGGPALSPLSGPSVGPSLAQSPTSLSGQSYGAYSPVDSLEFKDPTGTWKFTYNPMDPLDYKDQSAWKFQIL
Chain of ETV6 (P41212 whole entry): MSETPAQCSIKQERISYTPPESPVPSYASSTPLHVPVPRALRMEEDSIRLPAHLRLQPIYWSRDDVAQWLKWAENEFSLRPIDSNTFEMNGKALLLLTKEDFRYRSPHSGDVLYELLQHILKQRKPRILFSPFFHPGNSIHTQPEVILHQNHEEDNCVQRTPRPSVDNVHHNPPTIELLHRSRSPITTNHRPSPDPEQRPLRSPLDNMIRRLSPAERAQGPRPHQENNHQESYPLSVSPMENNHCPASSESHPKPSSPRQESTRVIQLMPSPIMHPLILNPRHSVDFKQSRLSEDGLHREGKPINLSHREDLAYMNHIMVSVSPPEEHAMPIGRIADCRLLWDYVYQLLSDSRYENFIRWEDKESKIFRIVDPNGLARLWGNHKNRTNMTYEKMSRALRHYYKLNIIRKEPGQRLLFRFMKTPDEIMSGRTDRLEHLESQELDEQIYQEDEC

In the case of TGTAAT, the binding signal with FEV was 1.12 fold enrichment (6-mer frequency, TF over GST control); with ETV5, 1.17 fold enrichment (6-mer frequency, TF over GST control); in the experiment with HSF1, 1.39 fold enrichment (6-mer frequency, TF over GST control); in the experiment with SPIC, 1.27 fold enrichment (6-mer frequency, TF over GST control); with ELF4, 1.23 fold enrichment (6-mer frequency, TF over GST control); in the experiment with ELK4, 1.21 fold enrichment (6-mer frequency, TF over GST control). Also, the binding signal with ETV2 is 1.26 fold enrichment (6-mer frequency, TF over GST control); with ELF3, 1.26 fold enrichment (6-mer frequency, TF over GST control); in the experiment with CRX, 1.79 fold enrichment (6-mer frequency, TF over GST control); in the experiment with ETV1, 1.17 fold enrichment (6-mer frequency, TF over GST control); in the experiment with ERF it was 1.14 fold enrichment (6-mer frequency, TF over GST control); in the experiment with ETV3L, 1.18 fold enrichment (6-mer frequency, TF over GST control). The binding signal with ETS2 was 1.23 fold enrichment (6-mer frequency, TF over GST control); with SPDEF, 1.25 fold enrichment (6-mer frequency, TF over GST control); with ETV7 it was 1.26 fold enrichment (6-mer frequency, TF over GST control); with ELF5, 1.22 fold enrichment (6-mer frequency, TF over GST control); with ETV3 it was 1.05 fold enrichment (6-mer frequency, TF over GST control); in the experiment with ETV6 it was 1.22 fold enrichment (6-mer frequency, TF over GST control).
